Drawing on PubChem BioAssay AID1508600 (Functional Genomics Laboratory (NCATS/FGL), 2020), this text covers z-score for 69 sequences.

In all, about 53,000 sequences went through this assay and about 3,700 (7%) were called active.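 The calls were made as follows: active = gene knockdowns whose robust z-score for IL-1 alpha signal is at least 2 or at most -2, so actives lie on both sides; inactive = the rest.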 Many of the other results were omitted from the sample, so actives are more common in it than they were.

This experiment can be described thus: Components of the Cytosolic LPS Sensing Pathway: Gene Identification via Genome-wide siRNA Screen.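 Also: robust z of the log signal after scaling to non-targeting control siRNA wells of the plate.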 Particulars: RAW264.7 macrophages, IL-1a HTRF, actives lie on both sides, screened at 100 nM (by protocol), cells primed 5 h with Pam3CSK4 first. An outline of the steps: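 Knockdown: 100 nM siRNA, 48h, RAW264.7. Stimulation: Pam3CSK4 5 h, then LipidA via TransIT-TKO 24 h. Output: supernatant IL-1a HTRF, negative-control-normalized, log robust z-score; viability by CellTiter-Glo.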
CCCUCACAGUAACCUGUCGTT against Espl1: the z-score is -2.56 (active).
Take GGAGAUGAGGAAGCUCUUCTT against Usp4: the z-score was -0.747 (inactive).
The result for GGUUCCACUCAACUGAAGATT against Actl7b reads -0.123 (inactive).
Take “GGAGGAAAGUAUGAAGAAATT against Cyp2j9”: the z-score was -0.337 (inactive).
Take GGAAGUACUCUGAAGAUUCTT against Kdm5b: the z-score is -1.83 (inactive).
With GCUAGCCAGUGCAUUCACATT against Srp68 the figure was -2.96 (active).
Take GGCCUUCUCUGACUUUCUGTT against Zfp324: the z-score was -0.633 (inactive).
As to CCUGCUAAACCUGGACCAUTT against Hic1, the z-score was 1.61 (inactive).
Consider GGUCAAAAGUUCUGGACAGTT against Spin4, for which the z-score was 5.6 (active).
As for CGAUAUGUGUUUGUAAUGGTT against Atp6v1d, the z-score is -0.853 (inactive).
For GGAAGGACUAUUUUCUUUCTT against Trak1, the z-score was 1.5 (inactive).
On to GCACAGCGGUAAACAAAAUTT against Ywhaz, for which the z-score is -0.00575 (inactive).
For GGCUAUGUUCACCUGUGGATT against Kbtbd12, the z-score was -2.66 (active).
With GGACACAGCAAGGAAGAAATT against Mad2l1bp the figure was 0.335 (inactive); with GCUACUGAACGAGAAUGCCTT against Zc3h12a, 0.394 (inactive).
For the sequence GGAGCUCUUUGACUUCUUGTT against Uqcrh, the z-score is 0.359 (inactive).
As to GGAGGCUAUUACUGUUUAUTT against Fam107b, the z-score was 0.601 (inactive).
With GCAAGGAGGUCCAACUAAGTT against Fzd8, the z-score is 0.239 (inactive).
Consider GGCCUUAGGAAUCAAGUUGTT against 9530053A07Rik, for which the z-score is 1.24 (inactive).
In the case of CUCUCGAACAAUCAACCACTT against Olfr315, the z-score was 2.05 (active).
With GGAGCUAUGUUCAGUUCUUTT against Qsox1, the z-score was 0.438 (inactive).
GGACUGUUUUGUCUUGAAGTT against Gm5124: the z-score is -1.04 (inactive).
On to CCACCUGUCGAGAUGUCGUTT against Ppp1r13b, for which the z-score is 1.1 (inactive).
With CCACGGUUAUGAUGACGACTT against Dyrk1b the figure was 1.89 (inactive); with GCAGUAACUCCGGUAGUAGTT against Daxx, 5.84 (active).
In the case of GGAACCAAGCCAUGAUUUUTT against Mrgprb2, the z-score was 0.646 (inactive).
Regarding CCCACACAAUUCUCAUGGGTT against Olfr366, the z-score is 0.661 (inactive).
With CCAAUCUUCUCCUCAAGACTT against Olfr101, the z-score was -0.0712 (inactive).
Regarding GCGAGCUUUAACCUUUCCATT against Olfr1028, the z-score was -2.49 (active).
For the sequence GGAUGAUAUGGCAUACUUUTT against Fam221a, the z-score was 0.803 (inactive).
With GGGCACACAUAUGACCGUUTT against Rrad, the z-score is 0.261 (inactive).
Consider GGCAAAAUGAAGAAGCUGATT against Hdac6, for which the z-score was -1.3 (inactive).
As for GGGCCAUGGAUAAGAAAAATT against Psmc5, the z-score is -2.61 (active).
Regarding GGCCAACCUGUUCAUCAGCTT against Bdkrb1, the z-score is -0.0817 (inactive).
With GGGCAAGGUGUAUUGUCAATT against D830050J10Rik the figure was -0.00921 (inactive); with GUGCUUCUGAUCUCCUACATT against Olfr223, 1 (inactive); with GGAUGGCUACCGAAAAAAUTT against Eif3c, 0.967 (inactive).
Take GCACAGCUUUUUGGAUCUGTT against Zfyve26: the z-score was -0.75 (inactive).
Regarding CGCAGUGGACUCAUCUUGATT against Sestd1, the z-score was -0.65 (inactive).
As for GCAUCUCACUCGUAAAGGUTT against Tmprss11f, the z-score is -0.555 (inactive).
Take GGGCUGGAAUCUAGGAAGUTT against Ccr10: the z-score is 2.68 (active).
For the sequence GGAAGACUUGAGAAAUCACTT against Coro1c, the z-score is 1.24 (inactive).
On to “GGAGUUCCAGAAGCUUCUATT against Vwa3b”, for which the z-score was -1.72 (inactive).
Consider CCGCUUUUCAUAACACGAATT against Obp2a, for which the z-score is 0.037 (inactive).
As to GGAUUGGCAACCUCCAUUUTT against Kdm5a, the z-score was -0.312 (inactive).
On to GGGACGUGCAAUUGUCUGATT against Mfsd6, for which the z-score was 0.0857 (inactive).
Turning to “GGUGUUGCUUAUCAUCGGCTT against Mrgprh”, the z-score was -2.03 (active).
Take GCUACCGUGGGCGAUGUAATT against Dbi: the z-score is -0.37 (inactive).
As for GGGAAACACCUGGGUGCUUTT against Ctrl, the z-score was -1.07 (inactive).
Turning to GCUGAAACUAACAUUUGAUTT against Anxa3, the z-score was 0.146 (inactive).
Turning to GGCCUUUUCUCAUCUCUGGTT against Igfals, the z-score is -1.57 (inactive).
Regarding GAAUUACACACAGGCCUGATT against Olfr1048, the z-score was 0.306 (inactive).
Take CGUCUAUCUUGGAUUACUATT against Dll1: the z-score is 2.11 (active).
GGAUACCUACCUGGACAGUTT against Dlgap4: the z-score is -1.23 (inactive).
Regarding GCGAUUAACGGAUCGUACCTT against Letmd1, the z-score is 0.192 (inactive).
As to CGGUUUUGUCAAAGCCCUGTT against Junb, the z-score was 0.322 (inactive).
Take GCCCUUUUCAUUCUCCAGATT against Zdhhc25: the z-score is 4.39 (active).
For CGAUUUCACAAAAACAUGATT against Vta1, the z-score was -0.394 (inactive).
With GGUCACACCCACCAUUACGTT against Serpina11 the figure was -0.765 (inactive); with GCUGGCAGUUUGUAAGUAGTT against Faxc, -0.653 (inactive).
Consider GGAAAUAAUGACCAAGUACTT against Grk5, for which the z-score was -1.32 (inactive).
GGAUUCAGGGAACAGCAAUTT against Ntrk3: the z-score is -3.08 (active).
In the case of GCAGAUCUUGUGAUUAAUGTT against Ildr1, the z-score was 0.882 (inactive).
In the case of GCUUGAAUCCGAUUUGUUATT against Gramd1c, the z-score was 0.296 (inactive).
In the case of GGUGAAGCUGAAGAAGUACTT against Chst12, the z-score was 0.975 (inactive).
As to GGUGUGUAUGGUGCUAGGATT against Olfr1507, the z-score is -2.43 (active).
In the case of GGUGCUCAAAUCCUCUUGATT against Ctps, the z-score is -0.0545 (inactive).
GGCUCAGACCUGGAUACAUTT against Oas1e: the z-score is -2.31 (active).
For GGUCCAAUUAACCUAUCUUTT against Ppip5k2, the z-score was -2.06 (active).
